Over roughly 39,000 sequences, “fluorescence intensity (a.u.)” has its median near 4,300; the highest 2% begin near 39,000. The full list was thinned out, with the highest values kept by preference.

The assay deals with T1, OsSMF1 (Oryza sativa, UniProt Q6ZLB0 1-436).
T1 sequence: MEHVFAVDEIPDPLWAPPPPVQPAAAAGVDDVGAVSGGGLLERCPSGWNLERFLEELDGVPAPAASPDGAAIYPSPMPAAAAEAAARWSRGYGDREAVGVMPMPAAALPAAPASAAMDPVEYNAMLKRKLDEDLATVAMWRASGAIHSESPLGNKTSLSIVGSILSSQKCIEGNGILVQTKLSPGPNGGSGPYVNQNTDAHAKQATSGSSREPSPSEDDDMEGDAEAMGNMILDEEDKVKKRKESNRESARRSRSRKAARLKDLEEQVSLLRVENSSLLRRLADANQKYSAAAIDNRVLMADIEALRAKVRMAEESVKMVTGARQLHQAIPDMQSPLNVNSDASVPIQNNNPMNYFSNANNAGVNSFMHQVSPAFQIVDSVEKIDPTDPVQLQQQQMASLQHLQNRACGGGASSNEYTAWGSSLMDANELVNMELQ
Nature of the assay: protein-binding microarray (RPBM); PBS, 2% BSA, 51.3 ng/ul salmon testes DNA, 50 uM zinc acetate, 200 nM TF, 25 C, 1 h; high values mean tight binding. The settings on record: protein: recombinant; tags: N-terminal polyhistidine and DsRed monomer fusion (pET32a); chain copies: 2; label: CyDye5-dUTP incorporated in the synthesized complementary strand; 3' TTTTT single-stranded linker to array surface; dsDNA, one strand shown. In short, it runs like this:
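Polyhistidine-tagged DsRed fusions of transcription factors, joined at the N-terminus, were expressed in E. coli BL21-CodonPlus and isolated on Ni–NTA. They were incubated at 200 nM for 1 h at 25 °C on a custom Agilent array, double-stranded and BSA-blocked, in PBS with 2% BSA, salmon testes DNA and 50 µM zinc acetate. The binding signal is per-feature fluorescence intensity (arbitrary units) read on an Axon 4000B scanner after washing.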
As to “ACACTATTAATTGTTTTATTAGGTTTCAGACGTTATTTTGCGGAGTCACCTAGTGCAG”, the binding signal was 3150 fluorescence intensity (a.u.).
Next, “CCTCGTCCGCCTTGGTCTTCTTCCAGCCGAGGAGCAACCGCGGAGTCACCTAGTGCAG”: 48200 fluorescence intensity (a.u.); “GGCAAACCAGTAACTAGAAACCACGTTATTCAAAAGCATTCGGAGTCACCTAGTGCAG”: 3940 fluorescence intensity (a.u.).
“GCCAGGTGGGCTGGCGCTGAGTGTCCCACGGTCAGCGCCACGGAGTCACCTAGTGCAG”: the binding signal was 4010 fluorescence intensity (a.u.).
For the sequence “CTCTGTTCACTCCACCAAACTCCTTCGATTGATCAAATGACGGAGTCACCTAGTGCAG”, the binding signal was 47200 fluorescence intensity (a.u.).
Take “GGTCCACCCGAATCGGAGTCAGCCAGCCAAGCCACCTAATCGGAGTCACCTAGTGCAG”: the binding signal is 4780 fluorescence intensity (a.u.).
Turning to “ATTATAGGTCCAGCTAAGTTGGCCCTGGTATATATATTGGCGGAGTCACCTAGTGCAG”, the binding signal was 3980 fluorescence intensity (a.u.).
In the case of “ATCAAAATAGATTAAAGTTTAGTTTTAACGAAACTAGTTTCGGAGTCACCTAGTGCAG” it was 3180 fluorescence intensity (a.u.); in that of “TCACGGCCGCCTCCGCCATCTGCACAACCTCGCCGCCGCCCGGAGTCACCTAGTGCAG”, 65500 fluorescence intensity (a.u.).
Next, “GGCAGGCTTGCACACAGGTGCAAAGATACGTGTGGCAGACCGGAGTCACCTAGTGCAG”: 3240 fluorescence intensity (a.u.); “CCATGGCACCTCCTCCTACGCCAGCACCGCTGCCGTGATGCGGAGTCACCTAGTGCAG”: 4800 fluorescence intensity (a.u.).
In the case of “CTCCATTTTCTCCGGTTTTCGCCGCAGAGTAGGAGCTGAACGGAGTCACCTAGTGCAG” it was 21400 fluorescence intensity (a.u.).
Turning to “AGTATATCCTAAAGCGACACTTTACAGTCTCAAGGACATCCGGAGTCACCTAGTGCAG”, the binding signal was 11200 fluorescence intensity (a.u.).
In the case of “AGCTGTGCCAACGAGCCCTTAATTAGTTATTATCTCTTCTCGGAGTCACCTAGTGCAG” it was 44600 fluorescence intensity (a.u.); in that of “AGCTTCAGGAGTTCTTGTCACGTCTCGAGGAAGAGAGGCTCGGAGTCACCTAGTGCAG”, 3740 fluorescence intensity (a.u.).
In the case of “TTTAATTGTTCTGCGATTACGGTAGAAATAGATCGGGCTTCGGAGTCACCTAGTGCAG” it was 3210 fluorescence intensity (a.u.); in that of “ATTCGGTGGGTTGAGGCAGTGATGTGGTGAGAGGAGAAAGCGGAGTCACCTAGTGCAG”, 3440 fluorescence intensity (a.u.).
Next, “TTGTTCTGTCGATCCATCGGTATCCTGGTCAATTGGCAAGCGGAGTCACCTAGTGCAG”: 3160 fluorescence intensity (a.u.); “AAAGATCAGAGAGACTACTAATCCGGTTTATTTACTGGCACGGAGTCACCTAGTGCAG”: 44100 fluorescence intensity (a.u.).
As for “ACTTTGTACTAGTTTTCATATTATGTCATTCTTTAACCATCGGAGTCACCTAGTGCAG”, the binding signal was 3650 fluorescence intensity (a.u.).
Take “CTGTGAGTTCGTTGTCTGAGTGAGAGCTGGACGTGCTGCACGGAGTCACCTAGTGCAG”: the binding signal was 33000 fluorescence intensity (a.u.).
In the case of “GCTTGCTTTGTCACATGCAGTTTTACACCTTTTATTTCTCCGGAGTCACCTAGTGCAG” it was 6070 fluorescence intensity (a.u.).
As for “CAATAGACTTCAAGGAAGCATACCAATACCAGTAACCACACGGAGTCACCTAGTGCAG”, the binding signal is 40800 fluorescence intensity (a.u.).
Next, “CGGCCCACCCACCAACCACCACCACCACCACCACACCCGCCGGAGTCACCTAGTGCAG”: 3740 fluorescence intensity (a.u.).
Next, “GAGAGAAGATAGTAGTGGTAGTAGTAGCTGAGCTGTGTCACGGAGTCACCTAGTGCAG”: 3360 fluorescence intensity (a.u.); “TAAGCTCCAAAGCCAGCTATAGCATGAGCTCCAAAATATACGGAGTCACCTAGTGCAG”: 45700 fluorescence intensity (a.u.).
With “TATATAACCTAAAATGGAGGAAGTAGGAAATATGTAATTCCGGAGTCACCTAGTGCAG”, the binding signal was 4630 fluorescence intensity (a.u.).
Next, “TGTTAGAAAGTCTTATAATATAAAACGGAGGAAATATTTACGGAGTCACCTAGTGCAG”: 6480 fluorescence intensity (a.u.); “CCAGGCACCGACCTGTAGTTGCATCAGCAAACCATGGCTGCGGAGTCACCTAGTGCAG”: 4690 fluorescence intensity (a.u.); “GCACCTCGTTAGGCTTCATGGTCATGGCTCGTCGCTGACGCGGAGTCACCTAGTGCAG”: 6120 fluorescence intensity (a.u.).
On to “ATCTGTTAGGTATTTAATTTATTTTCTTTTGCTATGTCAGCGGAGTCACCTAGTGCAG”, for which the binding signal was 3880 fluorescence intensity (a.u.).
In the case of “ATGTTTTCTAGACTAATATACTATTAATCTATCTTTTATCCGGAGTCACCTAGTGCAG” it was 36400 fluorescence intensity (a.u.); in that of “CCTCCACCCTCACCGGCGCCACGCCGACGCCTCCGCCCTCCGGAGTCACCTAGTGCAG”, 5600 fluorescence intensity (a.u.); in that of “TTCTCCCTCTACTATTGCTGACGCCACCAACGCCCATGTGCGGAGTCACCTAGTGCAG”, 13500 fluorescence intensity (a.u.).
Next, “ACCTGTGGACTTGCACGGTAACGTAGCACAATCTTCAAAGCGGAGTCACCTAGTGCAG”: 3810 fluorescence intensity (a.u.).
In the case of “GCGAACACTGAGGTGTTGACGTTGCGCTCCGCCTCGCTGTCGGAGTCACCTAGTGCAG”, the binding signal is 3840 fluorescence intensity (a.u.).
In the case of “CGTGGCACTTAGCGATGAGTGCTGTCGTCAGTAGCAATCCCGGAGTCACCTAGTGCAG” it was 4620 fluorescence intensity (a.u.).
Next, “CACAACTTTTGATTTCAGGACATATGTGTTCAGCTTTCCTCGGAGTCACCTAGTGCAG”: 3370 fluorescence intensity (a.u.).
In the case of “TTCTATTTTCGCATGTGGCATTTGTGGCTGCTTGCTAGACCGGAGTCACCTAGTGCAG” it was 3690 fluorescence intensity (a.u.).
Regarding “GGGGAGAGGGAGGAGGAGGAGGAGAGTGGCTACTAGTACTCGGAGTCACCTAGTGCAG”, the binding signal was 3380 fluorescence intensity (a.u.).
In the case of “AAATCAGGAGCCTCTGCCATTGGTTTGTGAAGCTACATCGCGGAGTCACCTAGTGCAG” it was 65500 fluorescence intensity (a.u.); in that of “ACTACACCGTCGCAGCGCACCCACGTGACACGCAGCCACACGGAGTCACCTAGTGCAG”, 4730 fluorescence intensity (a.u.).

These data come from article PMC7819943, “Rice protein-binding microarrays: a tool to detect cis-acting elements near promoter regions in rice”.
